Reference: PubChem BioAssay (NCI)
The panel holds about 83,000 compounds, 20% with a hit somewhere; the sample as a whole holds those more often.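 Activity criterion: percent growth below 10, measured after cells in 96-well plates were exposed to a single compound concentration for 48 hours.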 Values without a mark were called inactive. Active and inactive are the calls of the source.

Tested on: MDA-MB-468 breast
Assay: NCI-60 one-dose screen, 48 h (100 = growth as untreated, 0 = no growth, -100 = all killed)
Details: 10 µM unless noted

SMILES	growth
CN(C)c1nc(N)c2nccnc2n1	115%
O=C(c1ccccc1)C(CN1CCCCC1)c1ccccc1 (configuration not stated)	-29.1% (active)
CC(C)=CCNc1ncnc2c1ncn2C1OC(COP(=O)(O)O)C(O)C1O (configuration not stated)	23.3%
Cc1nc2cc(Nc3nc(NCCN)nc(Nc4ccc(F)cc4)n3)ccc2n1Cc1ccccc1	73.2%
COc1ccc2c(c1)C(Br)=C(CCO)C2c1ccccc1 (configuration not stated)	-40.2% (active)
CC(C)(C)c1nc(-c2ccc(O)c(O)c2)cs1	53.5%
C/C=C/C1=CN2C(=O)c3cc(OC4OC(C)C(NC)C(C)(O)C4O)c(C)cc3N=C[C@@H]2C1 (some centres not stated)	-52.9% (active)
CC1(C)COB(OCC(C)(C)COB2OCC(C)(C)CO2)OC1	114%
Cc1c(C2=CCCCC2)c2ccccn2c1C(=O)c1cccc(S(=O)(=O)N2CCOCC2)c1	51.5%
O=C1NC(=O)C(c2cnc3ccccn23)=C1c1cn2c3c(cc(F)cc13)CN(C(=O)N1CCCCC1)CC2	47.6%
CC(C)(C)c1ccc(S(=O)(=O)Oc2ccc(NC(=O)C3CCCCC3)cc2)cc1	28.2%
COc1nc2c(c(=O)n1C)CN(c1ccccc1)C(=O)C(C)N2 (configuration not stated)	86.3%
C#CCNc1nc(NCCNC(=O)CCl)nc(N(C)CCCCc2ccccc2)n1	86%
Nc1c(C(=O)Nc2cccc3ccccc23)sc2nc3c(cc12)C(=O)CCC3	50%
O=C(Nc1ccc(OS(=O)(=O)c2ccc(F)cc2)cc1)C12CC3CC(CC(C3)C1)C2	39.4%
CCOC(=O)C1=C(N)Oc2cc(OC)ccc2C1c1ccc(F)c(F)c1 (configuration not stated)	-37.8% (active)
O=c1oc2ccccc2cc1-c1nn(-c2ccccc2)cc1-c1nn[nH]n1	104%
CC(C)OC(C(=O)O)c1ccccc1 (configuration not stated)	113%
CCCCCCCCC/C(=N\NC(=O)c1ccncc1)c1ccc(O)c(O)c1O	18.5%
O=C1Nc2ccc(Br)cc2/C1=N\N=C/c1cn(Cc2ccccc2)c2ccccc12	-43% (active)
O=C1NC(=C(Cl)Cl)/C(=N/S(=O)(=O)NCCc2c[nH]c3ccccc23)N1	-3.27% (active)

SMILES	growth
COc1cc(NC(=O)CCSc2nc3ccccc3c(=O)n2CCc2ccccn2)cc(OC)c1OC	91.8%
CC(=O)Oc1ccc(C2(c3ccc(OC(C)=O)cc3)C(=O)Nc3ccccc32)cc1	46.2%
O=C1c2ccccc2C(c2ccccc2)C1c1ccccc1 (configuration not stated)	71.4%
O=C(NCCO)c1cccnc1	93.7%
C#CCOC(=O)/C=C/c1cn(-c2ccccc2)nc1-c1ccc(OC)cc1	101%
O=C(CSc1nnc(-c2ccc(Cl)cc2)n1-c1ccccc1)Nc1ccc(Br)cc1	59.1%
Nc1c(C(=O)Nc2cccc(F)c2)sc2nc3c(cc12)C(=O)CCC3	33.2%
NNC(=O)/C(=C\c1ccc([N+](=O)[O-])cc1)CC(=O)c1ccc(Cl)c(Cl)c1	89.2%
CCCCCC(C)(CC(=O)O)CC(=O)O	95.3%
Fc1ccccc1Nc1n[nH]c(=S)s1	106%
O=C(N/N=C/c1ccc(Oc2ccccc2)cc1)c1cnn2c1NC(c1ccccc1)C2 (configuration not stated)	30.2%
Cc1ccc2nc(NC(=O)CSc3nc(-c4ccccc4)c(C#N)c(=O)n3Cc3ccccc3)sc2c1	102%
CSc1ncccc1C(=O)OCC(=O)Nc1oc(C)c2c(C)n[nH]c(=O)c12	98%
NC(N)=N/N=C/c1cccc(Br)c1	87%
COc1cc(CNC(=O)/C=C/C=C/c2ccc3c(c2)OCO3)ccc1OCc1cn(-c2ccc(Cl)c(Cl)c2)nn1	-68.1% (active)
COc1ccc(-c2cc(-c3cccc(NS(C)(=O)=O)c3)nc(N)c2C#N)cc1	0.11% (active)
O=c1oc2c(cnc3ccccc32)cc1-c1cccc(Cl)c1	104%
O=C(O)/C=C/C(=O)NCc1ccccc1	101%
CCN(CCCOc1ccc2c(Nc3cc(CC(=O)Nc4cccc(F)c4)[nH]n3)ncnc2c1)CCOP(=O)(O)O	67.6%
Cc1ccc(C2CC(c3cccc(Nc4ccncc4)c3)=NN2c2cc(Cl)cc(Cl)c2)cc1 (configuration not stated)	-30% (active)
COc1ccc(CNc2c3ccccc3nc3ccccc23)cc1F	-18.7% (active)
